FEN1 inh: human FEN1 inhibition. P39748. Recombinant FEN1 flap cleavage, fluorescence, 15 min. Potency, µM (doses to about 114 µM), for the others: top-dose activity change, negative = inhibition, actives largely listed as inhibitors. 390,000 compounds, 0.35% hits. AID 588795; further: nearly all actives have a fitted effect of over 65% in size
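Reaction started by adding substrate (50 nM final) to 10 nM enzyme after 15 min room-temperature compound preincubation. Reads at 0 and 15 min, with data normalized and fitted to a four-parameter Hill equation.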
Tb PGK inh: T. brucei PGK inhibition. Potency, µM (highest dose often 57.5 µM), inactives show top-dose activity change, negative = inhibition, actives largely listed as inhibitors. 380,000 compounds, 0.043% hits. PGK/GAPDH coupled, Kinase-Glo luminescence, 60 min. AID 602233; further: nearly all actives have a fitted effect of over 60% in size
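Luminescent ATP detection (Kinase-Glo Plus) follows a 60-minute room-temperature incubation, with wells lacking PGK as controls. Buffer: 100 mM TEA (pH 7.6), 5 mM MgCl2, 0.01% Tween-20. Coupling enzyme GAPDH (100 nM final) supplies unstable 1,3-BPG in-well.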
RECQ1 inh-1: RECQ1 (human) helicase inhibition; AID 2549; RECQ1 DNA unwinding, red fluorescence kinetic read; P46063; 240,000 compounds, 0.54% hits; Potency, µM (top dose mostly 57.3 µM), for the others: at the top dose activity, negative = inhibition, actives largely listed as inhibitors;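 further: plate controls were vehicle for no effect and no enzyme for full effect; nearly all actives have a fitted effect of over 30% in size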
Target sequence (P46063 whole entry, looked up): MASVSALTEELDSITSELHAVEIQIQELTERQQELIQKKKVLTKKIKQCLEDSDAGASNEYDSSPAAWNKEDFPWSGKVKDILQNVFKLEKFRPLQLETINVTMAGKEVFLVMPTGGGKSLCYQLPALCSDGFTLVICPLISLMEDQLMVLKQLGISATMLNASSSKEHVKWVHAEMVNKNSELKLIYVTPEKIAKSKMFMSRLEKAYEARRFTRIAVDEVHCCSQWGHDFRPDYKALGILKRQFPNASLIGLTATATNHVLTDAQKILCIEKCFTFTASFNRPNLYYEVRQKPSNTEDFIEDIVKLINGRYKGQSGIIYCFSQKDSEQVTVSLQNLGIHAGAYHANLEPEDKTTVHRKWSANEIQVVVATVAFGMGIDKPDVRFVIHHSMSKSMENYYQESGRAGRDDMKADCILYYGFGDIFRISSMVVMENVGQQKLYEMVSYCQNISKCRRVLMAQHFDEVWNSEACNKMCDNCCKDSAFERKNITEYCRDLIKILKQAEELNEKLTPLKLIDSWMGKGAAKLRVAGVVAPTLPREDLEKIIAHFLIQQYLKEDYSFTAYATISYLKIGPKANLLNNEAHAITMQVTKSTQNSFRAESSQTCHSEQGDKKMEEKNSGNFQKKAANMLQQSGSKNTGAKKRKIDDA
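RECQ1T1 50 nM; forked duplex (20 bp + 30-nt ss tails) 200 nM, ATP 2 mM final; pH 8.0, 2 mM MgCl2, 2.5 ug/ml poly(dI-dC); 15 min compound preincubation; discontinuous kinetic read over 2 h at RT.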
APEX1 inh: blocks human APE1 abasic DNA cleavage. 350,000 compounds, 0.35% hits. recombinant APE1, TAMRA/BHQ-2 abasic DNA cleavage fluorescence. P27695. Potency, µM (series often up to 65.8 µM), for inactives: top-dose activity change, negative = inhibition, usual class: inhibitors;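 further: plate controls were vehicle for no effect and reference inhibitor for full effect; nearly all actives have a fitted effect of over 55% in size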
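APE1 at 0.75 nM final was preincubated with compound 15 min at room temperature, then 50 nM double-stranded THF abasic-site substrate (5'-TAMRA/3'-BHQ-2) was added. Fluorescence (ex 525/em 598 nm) was read kinetically; third-minus-first read gave activity.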
BLM inh: blocks DNA unwinding by human BLM helicase. P54132. recombinant BLM DNA unwinding, fluorescence dequenching. Potency, µM (titrated, usually from 56.1 µM), for the others: at the top dose activity change, negative = inhibition, most hits filed as inhibitors. 350,000 compounds, 0.2% hits. AID 2528;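 further: plate controls were vehicle for no effect and no enzyme for full effect; nearly all actives have a fitted effect of over 35% in size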
RECQ1 conf: confirmation of human RECQ1 helicase inhibitors; AID 2708; Potency, µM (titrated, usually from 229 µM), for inactives: top-dose activity change, negative = inhibition, actives largely listed as inhibitors; RECQ1 helicase DNA unwinding, fluorescence; 610 compounds, 28% hits; shares compounds with RECQ1 inh-1; further: nearly all actives have a fitted effect of over 45% in size
RECQ1 ADP FP: counter-screen for RECQ1 inhibitors: ADP displacement; 530 compounds, 27% hits; Potency, µM (doses to about 228 µM), without a hit: at the highest dose activity change, negative = inhibition, most hits filed as inhibitors; shares compounds with RECQ1 inh-1; ADP fluorescence polarization displacement counterscreen; AID 2711; further: nearly all actives have a fitted effect of over 45% in size
RECQ1 inh-2: confirmation of human RECQ1 helicase inhibitors; shares compounds with RECQ1 inh-1; recombinant RECQ1 DNA unwinding, red fluorescence; Potency, µM (highest dose often 119 µM), for inactives: top-dose activity, negative = inhibition, hits mostly inhibitors; 1,100 compounds, 15% hits; further: nearly all actives have a fitted effect of over 50% in size
Numbers without * were called inactive; i = inactive; u = inconclusive; x = not tested or not shown; [ ] = another dose, or the depositor's remark. Compounds with a hit are over-represented: about 0.74% of the library has one in this group of screens. The call rests on the fitted dose curve; in most records, active means well fitted curve in the direction sought with a large enough effect; inconclusive means small, poorly fitted or top-dose-only effect, or another doubt; inactive means no such curve, though single readings can be large; an effect the other way counts as inactive or inconclusive. Unless noted, on the % scale 0 is the no-effect control and ±100 the full control effect; potency means the concentration at half of the fitted maximal effect.

SMILES	FEN1 inh	Tb PGK inh	RECQ1 inh-1	APEX1 inh	BLM inh	RECQ1 inh-2	others
CC(C)OC(=O)/C(C#N)=C/c1ccc(-c2ccc(SC(F)F)cc2)o1	-6.4%	-0.5%	7.6%	3.7%	-6.2%	x
CCN(CC)S(=O)(=O)c1ccc(C(=O)NCc2n[nH]c(=S)n2-c2ccc(Cl)c(Cl)c2)cc1	-0.2%	-10.1%	-1.6%	1.2%	-19.9%	x	RECQ1 conf=-6.6%;RECQ1 ADP FP=7.9%
COC(=O)c1c(C(=O)OC)c2cccc3cc(-c4ccccc4)c4ccc1c4n32	-3.9%	4.5%	3.98µM*	-6.4%	-12.6%	u
O=C(NCc1ccc2c(c1)OCO2)c1cccc2c1C(=O)N(C1CCCCC1)C2	-15.2%	2.7%	3.8%	-1.5%	3.5%	x
Nc1cc(N)cc(-c2nc3ccccc3[nH]2)c1	3.3%	i	-9.4%	-0.8%	-8.1%	x
O=C(NCc1ccccc1)C1Nc2ccc(OC(F)(F)F)cc2C2C=CCC12 (stereo not given)	-9.7%	-1.2%	x	x	x	x
c1cc2c3c(cccc3c1)NC(c1ccc3c(c1)OCO3)N2	-20.8%	x	x	-0.2%	-4.6%	x
O=C(O)CCN1C(=O)/C(=C2\C(=O)N(Cc3ccccc3Cl)c3ccccc32)SC1=S	x	x	x	7.52µM*	-20.6%	x
O=[N+]([O-])c1cc(S(=O)(=O)C(F)(F)F)ccc1N1CCN(c2ccccc2)CC1	-2.0%	-6.8%	u	11.1%	-4.4%	-3.9%
Cc1cnc(CNc2nc(-c3ccccc3C(F)(F)F)nc3ccccc23)cn1	x	x	i	-6.3%	3.1%	x
O=[N+]([O-])c1c(NCCO)cc(N2CCCCCC2)c2nonc12	-16.3%	-15.3%	x	11.6%	-4.2%	x
COCCNC(=S)N=Nc1c(O)[nH]c2ccc([N+](=O)[O-])cc12	-3.1%	i	14.2%	16.1%	-17.2%	x
O=C(C=Cc1ccccc1)c1cc(Br)ccc1O	1.7%	-0.6%	x	x	x	x
COc1ccc(CN2C(=O)C(CC(C)C)Nc3ncnc(N4CCCCC4)c32)cc1 (stereo not given)	u	-6.3%	x	19.8%	x	x
O=C(CSc1ncnc2sc3c(c12)CCCC3)c1ccco1	-11.1%	-0.4%	u	u	-19.6%	-23.4%
CCN(c1ccc(C)c(C)c1)S(=O)(=O)c1ccc2c(c1)CCN2C(=O)CCC(=O)O	-15.8%	x	-19.6%	-0.5%	-2.1%	x	RECQ1 conf=14.8%;RECQ1 ADP FP=-10.8%
COC(=O)c1cc2c(-c3ccccc3)cc3ccccn3c-2c1C(=O)OC	u	-10.0%	u	-5.0%	-17.1%	79.4µM*
CCc1nnc(SCC(=O)N2CCCc3ccccc32)nc1CC	8.8%	-4.4%	-2.7%	-1.1%	0.8%	x
CCCCC(=O)NC(=S)Nc1cc(C(=O)O)ccc1Cl	-4.1%	-1.6%	-2.3%	2.0%	1.9%	x
COc1ccccc1CCNC(=O)CSc1ccc(-c2ccco2)nn1	-2.1%	-8.3%	u	u	-10.5%	-10.6%
Cc1cccc(C)c1NC(=O)CS(=O)CC(=O)NC1CCN(Cc2ccccc2)CC1 (stereo not given)	0.9%	-1.3%	-2.0%	0.1%	1.8%	x
Cc1cc(OCC(F)(F)C(F)(F)C(F)(F)C(F)(F)C(F)(F)C(F)F)nc(N)n1	-13.2%	-1.4%	28.2µM*	2.3%	-21.0%	-19.7%
Cc1cc(C(=O)CSc2nnc(-c3ccccc3F)o2)c(C)n1Cc1cccs1	2.8%	6.4%	u	u	-4.9%	x
O=C(CCc1ccccc1)NC(=S)Nc1cc(C(F)(F)F)ccc1N1CCOCC1	-2.2%	i	u	15.2%	-10.5%	-8.9%
NC(=S)N=Nc1c(O)[nH]c2ccc(F)cc12	5.8%	i	-11.5%	-5.3%	-3.7%	x
SMILES	FEN1 inh	Tb PGK inh	RECQ1 inh-1	APEX1 inh	BLM inh	RECQ1 inh-2	others
S=C(NCCSCc1c(Cl)cccc1Cl)Nc1ccccc1	u	-1.3%	12.6µM*	-2.6%	-11.4%	x	RECQ1 conf=4.2%[114 µM];RECQ1 ADP FP=0.8%[91.9 µM]
COC(=O)c1c(NC(=O)c2ccc(C(C)(C)C)cc2)sc2c1CCC(C)C2 (stereo not given)	-0.7%	-4.8%	x	x	-4.0%	x
Cc1cccc(NC(=O)c2ccc3snnc3c2)c1C	13.5%	-3.8%	x	x	-1.7%	x
CCOC(=O)N1CCN(C2CC(=O)N(c3ccccc3)C2=O)CC1 (stereo not given)	7.9%	2.9%	-2.2%	11.5%	0.4%	x
CC1CCCCC1NC(=O)COC(=O)c1c2c(nc3ccccc13)/C(=C/c1ccco1)CC2 (stereo not given)	u	-9.7%	12.6µM*	u	u	u	RECQ1 conf=1.0%[114 µM]
O=C(N/C=C/c1ccco1)OCc1ccccc1	7.2%	-1.7%	-11.7%	u	-14.0%	x
CC1=Nc2cc(C(=O)O)ccc2Sc2ccc(Br)cc21	-1.8%	-6.7%	0.316µM*	u	-5.5%	-8.4%	RECQ1 conf=100µM*;RECQ1 ADP FP=19.9%[91.9 µM]
C/C(N)=C(/C#N)C(=O)COC(=O)C1Cc2ccccc2CN1S(C)(=O)=O (stereo not given)	0.2%	-1.8%	u	u	-14.6%	u
O=C(COC(=O)Cc1ccccc1F)Nc1cccc(S(=O)(=O)NC2=NCCCCC2)c1	1.7%	-1.9%	1µM*	2.3%	-2.4%	-4.0%	RECQ1 conf=13.1%[114 µM];RECQ1 ADP FP=9.0%[91.9 µM]
O=C1CC(c2cccc([N+](=O)[O-])c2)c2ccc3ccccc3c2N1 (stereo not given)	-19.3%	x	-8.1%	-4.3%	-3.5%	x
COc1cccc(Nc2nc(N)c([N+](=O)[O-])c(NCc3ccccc3)n2)c1	-11.7%	3.3%	u	-3.3%	u	50.1µM*
O=c1c(CCc2ccccc2)nc2cnc(N3CCOCC3)nc2n1-c1ccccc1	x	x	-6.7%	u	-2.1%	x
COC(C[C@H](O)[C@H](C)[C@H](O)COCc1ccccc1)OC	-1.4%	-6.9%	i	-1.7%	0.2%	x
O=C(c1ccc(Br)s1)N1CCc2ccccc2C1	9.7%	2.5%	x	-4.7%	-3.8%	x
CSc1ccc(CCNC(=O)c2cc3cc(S(=O)(=O)N4CCCCC4)ccc3n2C)cc1	-19.3%	7.6%	x	x	-7.8%	x
CCOC(=O)C1CCCN(C(=O)c2cc3c(Cl)nc4ccccc4c3s2)C1 (stereo not given)	u	0.8%	x	x	-1.5%	x
COc1cccc(/C=N/Nc2nc3ccccc3n3cnnc23)c1O	u	-0.9%	5.01µM*	1.5%	-11.1%	x	RECQ1 conf=-4.7%[114 µM]
COc1ccccc1-n1cnnc1SCC(=O)c1cc(C)n(Cc2cccs2)c1C	6.7%	-3.7%	u	u	-3.7%	-10.8%

Screening results: PubChem, National Center for Advancing Translational Sciences (NCATS)
